This is a sample that favours compounds with a hit; in the whole collection about 6.9% have one here.
Vif-A3G inh = Vif-A3G binding inhibition | AID 602310 | Potency, µM (highest dose often 46.1 µM), for inactives: at the top dose activity, negative = active, usual class: inhibitors | HeLa A3G-eYFP + Vif (tagged APOBEC3G with the HIV-1 protein that degrades it), YFP fluorescence, overnight | hit rate 0.076% among 410,000 | Q9HC16; note: potency is the fitted concentration of half-maximal effect; % is set by controls: 0 for no effect and ±100 for the full control effect; nearly all actives have a fitted effect of over 60% in size
Target sequence (Q9HC16 whole entry, looked up): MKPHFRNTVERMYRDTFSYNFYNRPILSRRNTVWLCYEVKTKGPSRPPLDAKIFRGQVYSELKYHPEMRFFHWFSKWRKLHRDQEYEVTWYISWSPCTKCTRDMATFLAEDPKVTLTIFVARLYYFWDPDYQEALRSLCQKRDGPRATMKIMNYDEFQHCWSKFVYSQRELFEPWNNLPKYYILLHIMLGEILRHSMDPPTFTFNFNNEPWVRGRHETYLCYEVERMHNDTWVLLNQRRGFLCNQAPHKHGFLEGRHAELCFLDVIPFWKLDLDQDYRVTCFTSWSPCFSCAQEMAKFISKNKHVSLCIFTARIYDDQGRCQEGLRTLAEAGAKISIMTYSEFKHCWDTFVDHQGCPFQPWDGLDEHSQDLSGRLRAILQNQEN
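HeLa cells stably expressing Vif and C-terminally eYFP-tagged A3G, seeded overnight at 37 deg C, then exposed to compound by pintool overnight at 37 deg C. Rise in yellow fluorescence (Ex 488/Em 500-530, Acumen) marks blocked Vif-driven A3G degradation.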
SW480 rerep = inducers of DNA re-replication in SW480 colon cancer cells; SW480 DNA re-replication, Hoechst DNA content imaging, 48 h; Potency, µM (highest dose often 46.1 µM), inactives show at the highest dose re-replication activation, actives largely listed as activators; hit rate 1.8% among 340,000; AID 624297; note: potency is the fitted concentration of half-maximal effect; % of control where 0% means no effect; nearly all actives have a fitted effect of over 55% in size
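Treated cells incubate 48 hr (37 C, 5% CO2), are stained 40 min with Hoechst, and nuclear fluorescence is enumerated; a rise in nuclei with high DNA signal marks re-replication.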
Giardia kill = Giardia lamblia killing; activity change, % at 7.66 µM, hits read low; Giardia lamblia trophozoite viability; hit rate 0.15% among 340,000; in the data active = activity change below about -80%; inconclusive = between about -30% and that limit;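 note: parasites exposed to compound for two days anaerobically before the ATP read; % is set by controls: 0 for no effect and ±100 for the full control effect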
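Anaerobic 48 hrs incubation at 37 deg C of 100 trophozoites/well with test compounds; ATPLite 1-Step luminescence, 15-30 min RT, reports cellular ATP as viability.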
MCF10A rerep = inducers of DNA re-replication in MCF 10A breast cells | hit rate 2.9% among 350,000 | Potency, µM (series often up to 46.1 µM), without a hit: at the highest dose activity, positive = re-replication, usual class: activators | MCF 10A DNA re-replication, Hoechst nuclear intensity, 48 h; note: potency is the fitted concentration of half-maximal effect; % of control where 0% means no effect; nearly all actives have a fitted effect of over 50% in size
IL-1B inflam inh = inhibitors of inflammasome signaling (IL-1 beta secretion); AID 743279; THP-1 LPS/ATP IL-1B secretion, AlphaLISA, 16 h; stronger effect = lower value; activity change, % at 57.5 µM; hit rate 4.7% among 360,000; in the data active = activity change below about -50%; inconclusive = mostly about -30% to -49%; note: % is set by controls: 0 for no effect and ±100 for the full control effect
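Secreted IL-1B measured by AlphaLISA bead assay after 16 h compound exposure of THP-1 cells; compounds (final up to 57.5 uM) added 1 h before LPS (250 ng/mL) and ATP (1.25 mM) stimulation; lower signal means less secretion.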
Vif-APOBEC3F blk = blocks the Vif interaction with APOBEC3F. HeLa A3F-eYFP + Vif (tagged APOBEC3F with the HIV-1 protein that degrades it), YFP fluorescence increase. Potency, µM (highest dose often 46.1 µM), without a hit: top-dose activity, negative = active. hit rate 0.2% among 390,000. AID 602313; note: potency is the fitted concentration of half-maximal effect; % of control where 0% means no effect; nearly all actives have a fitted effect of over 65% in size
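HeLa cells stably expressing A3F-eYFP plus Vif, plated and incubated overnight at 37 deg C, then exposed to compounds overnight at 37 deg C. Blocked degradation read as raised yellow fluorescence (Ex 488/Em 500-530).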
Starred values were filed as active, the others as inactive; ? = inconclusive; . = no result given; [ ] = dose if it differs, or a comment. Unless noted, calls come from the whole dose curve; as a rule, active = well fitted curve in the direction sought with a large enough effect; inconclusive = small, poorly fitted or top-dose-only effect, or another doubt; inactive = no such curve, though single readings can be large; an effect the other way counts as inactive or inconclusive.

SMILES	Vif-A3G inh	SW480 rerep	Giardia kill	MCF10A rerep	IL-1B inflam inh	Vif-APOBEC3F blk
NC(CCc1ccccc1)c1csc(NC(=O)Nc2cccc(Cl)c2)n1 (stereo not given)	3%	.	.	.	-61*	.
CN1CCN(CCCNC(=O)c2ccc3c(=O)n(CCc4ccccc4)c(=O)[nH]c3c2)CC1	?	1.6µM*	16	26%	-11	-4%
Cc1ccc2c(c1)N(C(=O)CCC(=O)NCc1cccs1)CCO2	3%	.	.	.	.	-7%
CCc1ccc(OCC(=O)N(Cc2ccc(OC)cc2)C2CCS(=O)(=O)C2)cc1 (stereo not given)	-1%	.	.	.	.	0%
COc1ccc(CN2[C@@H](CC(=O)O)c3ccc(/C=C/C(=O)O)cc3S2(=O)=O)cc1	1%	.	.	.	.	.
Cc1nc(SCC(=O)Nc2ccc3c(c2)OCCO3)c2oc3ccccc3c2n1	-13%	-1%	21	103%	-10	1%
COC(=O)Cn1c(C)nc([N+](=O)[O-])c1Br	-2%	-14%	0	0%	?	-6%
Cc1ccc(N(C(=O)Cc2cccs2)C(C(=O)NC2CCCCC2)c2ccccn2)cc1C (stereo not given)	-6%	6%	11	-4%	-59*	-5%
CN(C)S(=O)(=O)c1cccc(NC(=S)Nc2cc(Cl)cc(Cl)c2)c1	-2%	-6%	-11	20%	-70*	-5%
Cc1ccc(NC(=O)c2cc3cc(OC(F)(F)F)ccc3[nH]2)cc1	3%	-27%	9	0%	?	-3%
O=C(Nc1ccc(CN2CCOCC2)cc1)c1ccc(Br)cc1	6%	-16%	5	?	37	1%
OC1CCCN(Cc2cn(Cc3ccccc3)nc2-c2cc3ccccc3o2)C1 (stereo not given)	3%	25%	-5	4%	?	9%
O=C(NC(c1ccc(F)cc1)c1ccc2ccccc2n1)C1CCN(Cc2ccc3ccccc3n2)CC1 (stereo not given)	-13%	.	.	.	-21	.
COc1cccc(C2CC(c3ccc(Br)cc3)=NN2C(=O)c2ccncc2)c1OC (stereo not given)	-19%	-40%	-7	?	-50*	-3%
C=C(C)CNC(=S)NNC(=O)CCn1c2ccc(Cl)cc2c2cc(Cl)ccc21	-4%	?	28	?	-100*	5%
CCN(CC)CC(=O)Nc1ccc(Oc2ccc(NC(=O)CN(CC)CC)cc2)cc1	2%	8%	-12	4%	-58*	2%
COC(=O)c1c(NC(=S)NN2CCN(C)CC2)sc2c1CCC(C)C2 (stereo not given)	-22%	8%	17	?	-69*	15%
COc1ccc(-c2ccc(OC)c(C3C4C=CCCC4(C)C(=O)N3Cc3ccccc3)c2)cc1OC (stereo not given)	0%	.	-22	.	.	.
CC(C)(C)c1ccc(OCCC(=O)Nc2ccc(N3CCOCC3)cc2N2CCOCC2)cc1	-7%	?	-8	?	-51*	2%
CN(CC(=O)NCc1ccc(Cl)cc1)S(=O)(=O)c1ccc2c(c1)c(=O)n(C)c(=O)n2C	8%	.	.	.	.	-4%
Cc1ccc(C)n1-c1nnc(N2CCCC(C(=O)Nc3ccc(C(C)C)cc3)C2)s1 (stereo not given)	2%	.	.	.	.	6%
CCc1ccc(NC(=O)CSc2nc(C)c(C(=O)Nc3ccccc3)c(-c3ccc(OC)c(OC)c3)c2C#N)cc1	-1%	.	.	.	.	-4%
O=C1c2ccccc2S(=O)(=O)c2cc(N3CCN(C(=O)c4ccccc4)CC3)ccc21	0%	-57%[9.22 µM]	-15	?	-67*	3%
COc1ccc(C2(C)NC(=O)N(CC(=O)Nc3ccc4ccccc4c3)C2=O)cc1OC (stereo not given)	-4%	-16%	-11	-2%	-55*	15%
COc1cc(CN2C[C@@H](CO)O[C@@H](n3cnc4c(NCc5ccc(F)cc5)ncnc43)C2)cc(OC)c1OC	0%	.	.	.	-69*	.
SMILES	Vif-A3G inh	SW480 rerep	Giardia kill	MCF10A rerep	IL-1B inflam inh	Vif-APOBEC3F blk
Cc1cc(C)nc(NN2C(=O)/C(=C/c3ccccc3)SC2=S)n1	1%	-5%	1	?	3	-12%
Cc1ccc(NC(=O)c2cccc(S(=O)(=O)N3CCc4ccccc4C3)c2)nc1	1%	-49%	3	10%	0	6%
CCOC(=O)c1cnc2ccc(OC)cc2c1NCc1ccccc1	1%	-7%	13	11%	2	0%
Cn1nnnc1Sc1ncnc2scc(-c3cccc(F)c3)c12	?	4%	26	?	.	5%
O=Nc1c(O)n(Cc2ccc(Cl)c(Cl)c2)c2ccccc12	-9%	-2%	-5	?	-59*	-1%
CCCCC(=O)Nc1ncc([N+](=O)[O-])s1	-8%	-4%	-90*	?	0	5%
CC(C)(C)c1nc(-c2ccccc2)nc2c1OCCC2	2%	-3%	5	26µM*	24	1%
O=C(Nc1cccn(Cc2c(F)cccc2Cl)c1=O)NC1CCCCC1	-23%	18µM*	2	21µM*	-27	-3%
COc1cc(/C=N/N=C(N)N)ccc1OCc1ccc(Cl)cc1	-4%	?	1	?	-94*	-1%
Cc1ccc(C(=O)c2c(NC(=O)CSc3nnc(N)s3)sc3c2CCCC3)cc1	1%	17%	-22	?	-72*	-19%
CCC(C(=O)Nc1ccccc1C(=O)OC)n1nc(C)c2c(C)n(-c3ccc(C)cc3)nc2c1=O (stereo not given)	7%	.	.	.	.	2%
COc1ccc(-c2noc([C@@H]3O[C@H](CO)[C@H](O)[C@H](O)[C@H]3O)n2)cc1OC	-2%	.	.	.	18	.
CCC(=O)Nc1cccc(-n2nnnc2SCC(=O)c2ccc(C)c(C)c2)c1	-3%	-9%	-2	-3%	-92*	5%
Cc1ccc(C(=O)NCc2ccc(N3CCN(C)CC3)cc2)cc1C	-8%	2%	2	1.6µM*	0	14%
N#CC[n+]1cccc(Br)c1	3%	.	.	.	.	.
CC1Cc2cc(S(=O)(=O)CCC(=O)Nc3ccc(Cl)cc3F)ccc2N1C(=O)C1CC1 (stereo not given)	2%	.	.	.	.	-4%
COc1cc2c(NC3CCN(C(C)C)CC3)nc(N3CCCN(C)CC3)nc2cc1OCCOCCN(C)C	1%	.	.	.	.	.
COc1cccc(C(=O)Nc2ccccc2N2CCN(C(=O)c3ccccc3)CC2)c1	1%	?	1	18%	-23	4%
CCCCCCCCN1C(=O)[C@H](CC(=O)NCc2cccc(C(F)(F)F)c2)C[C@@]2(C(=O)OC)CCCCC=C12	.	.	.	.	-55*	.
Cc1nc(NC(=O)c2ccco2)sc1C(=O)Nc1ccc(Br)cc1	?	1%	-13	23µM*	57	-9%
CCOC(=O)c1c(C)n(C)c2ccc(O)c(CN3CCN(C)CC3)c12	1%	0%	-6	7%	-1	-3%
CCN(CC)c1nc2ccccc2nc1C(C#N)C(=O)NCCc1ccccc1 (stereo not given)	-13%	?	-17	18µM*	?	?
